Laboratory results published in PubChem BioAssay (NCATS).
Some of the results follow. A call without a number means that no potency is given here. Inconclusive results are not listed. Activity calls are given as the source filed them. The call rests on the fitted dose curve; in most records, active means well fitted inhibition curve with a large enough effect; inconclusive means small, poorly fitted or top-dose-only effect; inactive means flat fitted curve, though single readings scatter.

Biological target: Luciferin 4-monooxygenase (Photinus pyralis) (UniProt P08659)
Test: qHTS screen for small molecules that inhibit ELG1-dependent DNA repair: Hit Confirmation in Biochemical Luciferin Assay (AID 624253)
Conditions: purified firefly luciferase, luminescence counter-screen; series mostly up to 57.5 µM
Excerpt: Cancer cells divide rapidly compared to normal cells in the body. During cell division, cancer cells need to duplicate their genome by DNA replication. The failure of genome duplication leads to cancer cells' death. Therefore, inhibitors of DNA replication could specifically kill cancer cells. Based on this concept, many chemotherapeutic agents were developed and have been used to treat cancer patients. However, there are a limited number of agents available in the clinical setting, and some of those that do exist have low efficacy and severe side effects. Therefore, if we can find the compounds that effectively block DNA replication either by directly damaging DNA or by inhibiting other cellular mechanisms, the options for cancer treatment will be broadened. With this in mind, we developed a quantitative high-throughput ELG1-luciferase reporter gene assay. Small molecules that specifically block ELG1 function in response to DNA damage can be identified by monitoring the suppression of luciferase activity. Since ELG1 defines a pathway for repairing DNA damage, agents blocking ELG1 function can be used to sensitize cancer cells to chemotherapeutic agents whose mechanism of action involves the induction of DNA damage. NIH Molecular Libraries Probe Production Network [MLPCN] NIH Chemical Genomics Center [NCGC] MLPCN Grant: R03 MH092164 Assay Provider: Kyungjae Myung, NHGRI, NIH
3 uL of substrate reagent will be pipetted into each well in 1536-well white, solid-bottom plates using a FRD dispenser, followed by addition of 23 nL of DMSO or compounds by pintool. After compound addition, 1 µL of luciferase will be added into the wells. The plates will be read in a ViewLux CCD-based plate reader.
Potency means the concentration at half of the fitted maximal effect.

| Compound | Potency |
| --- | --- |
| COc1ccc(NC(=O)C2CCC(CNc3c(N4CCCCC4)c(=O)c3=O)CC2)c(OC)c1 (stereo not given) | inactive |
| O=C(C1CCCN(S(=O)(=O)c2ccccc2)C1)N1CCN(c2ccc(F)cc2)CC1 (stereo not given) | inactive |
| Cc1ccccc1NC(=O)CSc1nc2ccc(Nc3nc(N4CCOCC4)nc(N4CCOCC4)n3)cc2s1 | inactive |
| Cc1ccc(Nc2nc(N3CCOCC3)nc(N3CCOCC3)n2)cc1Cl | inactive |
| COc1ccc(CSc2nc(N3CCOCC3)c3c(c2C#N)CC(C)(C)OC3)cc1 | inactive |
| O=C(Nn1c(SCc2ccc([N+](=O)[O-])cc2)nc2ccccc2c1=O)c1ccc(F)cc1 | 16.4 µM (active) |
| COc1ccc(NC(=O)c2sc3nc(C)nc(N4CCN(c5ccccn5)CC4)c3c2C)c(OC)c1 | inactive |
| COc1ccc(NC(C)=O)cc1NC(=O)CN1CCN(C2c3ccccc3-c3ccccc32)CC1 | inactive |
| CS(=O)c1ccc(/C=C2\C=Cc3ccccc32)cc1 (stereo not given) | 1.03 µM (active) |
| CC(=O)N1CCc2cc(Br)cc(S(=O)(=O)CCC(=O)Nc3c(C)n(C)n(-c4ccccc4)c3=O)c21 | inactive |
